Screening results deposited in PubChem by several laboratories.
A selection: hits, their analogues and other compounds. The true share with any hit is near 3.9%.
BoNT-F LC inh: BoNT/F light chain protease inhibitors, primary screen, biochemical, flow cytometry, MLPCN library. inhibition, % at 10 µM. AID 588497, 2011. Multiplex microsphere protease cleavage assay. Botulinum neurotoxin type F light chain protease (Clostridium botulinum). 360,000 tested, 0.22% active; in the data active = inhibition above about 35%, passing the limit was not always enough; inconclusive = no clear call, values can overlap the other calls
Anthrax LF inh2: Bacillus anthracis LF protease inhibitors, primary screen, biochemical, multiplex microsphere, MLPCN library | Lethal factor (Bacillus anthracis), P15917 | multiplex microsphere protease cleavage assay | inhibition, % at 10 µM | 360,000 tested, 0.12% active
Target sequence (P15917 whole entry, looked up): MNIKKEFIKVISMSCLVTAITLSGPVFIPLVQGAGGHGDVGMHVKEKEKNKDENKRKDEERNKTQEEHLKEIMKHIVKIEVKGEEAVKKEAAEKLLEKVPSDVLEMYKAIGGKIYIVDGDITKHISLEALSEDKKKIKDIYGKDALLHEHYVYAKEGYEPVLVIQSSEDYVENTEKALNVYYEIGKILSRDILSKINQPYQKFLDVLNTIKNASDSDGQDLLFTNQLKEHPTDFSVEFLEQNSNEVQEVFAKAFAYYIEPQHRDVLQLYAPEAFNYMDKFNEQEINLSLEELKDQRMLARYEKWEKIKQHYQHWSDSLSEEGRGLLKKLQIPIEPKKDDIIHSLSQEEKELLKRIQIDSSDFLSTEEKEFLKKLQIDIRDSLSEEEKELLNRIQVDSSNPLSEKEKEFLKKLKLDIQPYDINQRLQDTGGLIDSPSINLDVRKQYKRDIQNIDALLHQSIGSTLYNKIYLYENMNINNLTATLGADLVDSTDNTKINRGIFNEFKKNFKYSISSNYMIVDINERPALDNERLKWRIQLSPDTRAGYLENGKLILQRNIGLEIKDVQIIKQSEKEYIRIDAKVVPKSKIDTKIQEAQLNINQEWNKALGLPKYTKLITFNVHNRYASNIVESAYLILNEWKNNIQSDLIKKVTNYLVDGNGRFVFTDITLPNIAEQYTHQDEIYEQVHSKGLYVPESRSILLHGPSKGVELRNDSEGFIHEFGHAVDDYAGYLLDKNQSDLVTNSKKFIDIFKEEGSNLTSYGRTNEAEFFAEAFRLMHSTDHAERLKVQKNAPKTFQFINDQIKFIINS
VHR inh abs: VHR1 phosphatase inhibitors, primary screen, biochemical, absorbance, uHTS; Dual specificity protein phosphatase 3 (Homo sapiens), P51452; recombinant VHR phosphatase, pNPP absorbance; inhibition, % at 13.3 µM; 290,000 tested, 0.52% active; in the data active = inhibition above about 50%
3CLpro inhibitor: SARS-CoV 3CLpro protease inhibitors, primary screen, biochemical, quenched FRET; Replicase polyprotein 1ab (Severe acute respiratory syndrome coronavirus), P0C6X7; recombinant SARS-CoV 3CLpro, quenched FRET peptide cleavage; inhibition, % at 6 µM; 290,000 tested, 0.14% active; AID 1706, 2009; in the data active = inhibition above about 12%
Autofluor counter: compound fluorescence in toxin protease inhibitor counterscreen; fluorescence intensity (no concentration beside the values); compound autofluorescence counterscreen, microsphere flow cytometry; hits give high values; 360,000 tested, 3.1% active; AID 624483; in the data active = fluorescence intensity above about 16000; inconclusive = no clear call, values can overlap the other calls
BoNT-A LC inh2: BoNT/A light chain protease inhibitors, primary screen, biochemical, flow cytometry, MLPCN library. Botulinum neurotoxin type A light chain protease (Clostridium botulinum A str. ATCC 3502). 360,000 tested, 0.17% active. multiplex microsphere protease substrate cleavage. inhibition, % at 10 µM
A number is an active result; – = inactive; ? = inconclusive; · = not tested or not shown. Rule as the data show it, unless noted: active = inhibition above about 30%; inconclusive = no clear call, values can overlap the other calls; inactive = below that.

SMILES	BoNT-F LC inh	Anthrax LF inh2	VHR inh abs	3CLpro inhibitor	Autofluor counter	BoNT-A LC inh2
COc1cccc(-c2nc(CS(=O)(=O)CC(=O)NCCc3ccc(OC)cc3OC)c(C)o2)c1	–	–	–	–	–	–
OCCCNc1ncnc2c1ncn2[C@H]1CN(Cc2ccc3c(c2)OCO3)C[C@@H](CO)O1	–	–	·	·	–	–
CCOC(=O)N1CCN(C(=O)c2ccccc2N(C)S(C)(=O)=O)CC1	–	–	–	–	16798	–
COc1ccc(OC)c(NC(=O)CSc2nc3ccccc3c(=O)n2CCNC(C)=O)c1	–	–	–	–	20543	–
CCCOc1ccccc1NC(=O)CC1Nc2ccccc2NC1=O (stereo not drawn)	–	–	–	–	21938	–
C=CCn1c(-c2cccc3ccccc23)n[nH]c1=S	–	–	–	–	21011	–
O=C(Nc1cnn(Cc2ccc(Cl)cc2)c1)c1cnccn1	–	–	–	–	19189	–
O=C(Nc1ccc(Cl)cc1)N1CCC(c2nc(-c3cccs3)no2)CC1	–	–	–	–	24323	?
COc1ccc2c(c1)c1ncn(CCN3CCNCC3)c(=O)c1n2C	–	–	–	–	22441	–
CCCS(=O)(=O)N1CCN(c2ccccn2)CC1	–	–	–	–	–	–
Cc1ccc(N2C(=O)C(O)(C(F)(F)F)C3=C2CC(C)(C)CC3=O)cc1 (stereo not drawn)	–	–	–	–	–	–
COc1ccc(C2OC(=O)CC2C(=O)NC2CCCCCC2)cc1OC (stereo not drawn)	–	–	–	–	22084	–
COc1ccc(CN(C)C[C@H]2OCc3cnnn3CCCC(=O)N([C@H](C)CO)C[C@@H]2C)cc1	–	–	·	·	–	–
O=C(CN1C(=O)C(=O)c2ccccc21)NC1CCCCC1	–	–	–	–	21596	?
Cc1onc(-c2ccccc2)c1C(=O)OCC(=O)Nc1ccc2c(c1)OCO2	–	–	–	–	19429	–
CCn1c(SCc2nnc(-c3ccccc3)o2)nnc1-c1ccc(S(=O)(=O)N2CCCC2)cc1	–	–	–	–	23063	–
CN1CCN(C(=O)c2ccc3c(=O)n(Cc4ccc(Cl)cc4)c(=S)[nH]c3c2)CC1	–	–	–	–	20632	–
CC(=O)Cc1nsc(NC(=O)c2ccc(-c3ccc(Cl)cc3Cl)o2)n1	–	–	–	–	20376	–
Cc1cccc2nc(Cn3c(=O)n(CCC(=O)NCc4ccco4)c(=O)c4sccc43)cc(=O)n12	–	–	–	–	20173	–
c1ccc(CN2C3=NCCN3c3ccccc32)cc1	–	–	–	–	–	–
Oc1oc(-c2cccc3ccccc23)nc1C=NCc1ccccc1	·	·	·	–	·	·
O=C(NC1(C(F)(F)F)NC(=O)N(Cc2cccnc2)C1=O)c1ccc(F)cc1 (stereo not drawn)	–	–	–	–	23016	–
CS(=O)(=O)N1CCN(C(=O)c2csc3ccccc23)CC1	–	–	–	–	24374	–
CCOC(=O)C1=CCN(S(=O)(=O)c2ccccc2F)C1c1cccc(Cl)c1 (stereo not drawn)	–	–	·	·	–	–
CCOC(=O)c1ccc(Nc2c(CC)c(C)nc3ncnn23)cc1	–	–	–	–	17060	–
SMILES	BoNT-F LC inh	Anthrax LF inh2	VHR inh abs	3CLpro inhibitor	Autofluor counter	BoNT-A LC inh2
Cc1cc2nc(C(C)(C)C)c(Cc3ccccc3)n2c(C)c1Br	–	–	·	·	–	–
CC(=O)c1c(C)[nH]c(C(=O)N2CCN(c3ncccn3)CC2)c1C	–	–	–	–	–	–
Cc1cc(NC(=O)CSc2nc3ccsc3c(=O)n2NC(=O)c2ccccc2)no1	–	–	–	–	–	–
O=C1NC(CCO)C(=O)NC1CCO (stereo not drawn)	–	–	·	·	–	–
COC(=O)c1nc(N)sc1C(C)C	–	–	53	–	–	–
Cc1ccc(S(=O)(=O)N2CCN(CC(=O)Nc3ccccc3Cl)CC2)cc1	–	–	·	·	–	–
CCn1c2ccccc2c2nnc(SCC(=O)c3ccccc3)nc21	–	–	–	–	–	–
COc1ccccc1NC(=O)N(C)C[C@@H]1OCc2cnnn2CCCC(=O)N([C@@H](C)CO)C[C@H]1C	–	–	·	·	–	–
O=C(Nc1cccc(C(F)(F)F)c1)N1CCC(c2nc(-c3ccc(F)cc3)no2)CC1	–	–	–	–	20249	–
COc1cc(-c2nnc(COc3ccc4ccccc4c3)o2)cc(OC)c1OC	–	–	–	–	22472	–
